Compound activity (PubChem)
LASV entry inh: qHTS for Inhibitors of binding or entry into cells for Lassa Virus; Lassa virus pseudotype entry inhibition, cell reporter; Potency, µM (doses to about 37.9 µM), inactives show top-dose activity change, negative = inhibition, hits mostly inhibitors; hit rate 1.2% among 300,000; AID 540256, 2011; calls by dose curve; tested in HEK293 cells; note: nearly all actives have a fitted effect of over 50% in size
MARV entry inh: qHTS for inhibitors of binding or entry into cells for Marburg Virus | Potency, µM (top dose mostly 37.8 µM), inactives show at the top dose activity change, negative = inhibition, hits mostly inhibitors | Marburg virus pseudotyped entry inhibition, cell reporter | hit rate 1.8% among 300,000; calls by dose curve; tested in HEK293 cells
Vaccinia mCherry: qHTS for Stage-Specific Inhibitors of Vaccinia Orthopoxvirus: mCherry Reporter Primary qHTS. AID 720579, 2013. hit rate 0.63% among 310,000. Potency, µM (doses to about 36.5 µM), for the others: at the highest dose activity change, negative = inhibition, actives largely listed as inhibitors. Vaccinia virus mCherry reporter infection, fluorescence; calls by dose curve; tested in A549 cells; note: nearly all actives have a fitted effect of over 35% in size
Vaccinia Venus: qHTS for Stage-Specific Inhibitors of Vaccinia Orthopoxvirus: Venus Reporter Primary qHTS; Vaccinia virus Venus reporter expression, fluorescence; Potency, µM (series often up to 36.5 µM), for inactives: at the top dose activity change, negative = inhibition, usual class: inhibitors; hit rate 0.46% among 330,000; AID 720580, 2013; calls by dose curve; tested in A549 cells; note: nearly all actives have a fitted effect of over 30% in size
Numbers without * were called inactive; i = inactive; ? = inconclusive; nt = no result given; ! = repeats disagree; [ ] = remark or other dose. Only some compounds are listed: those with a hit (about 2.5% of all), similar ones and a draw of the others. % is set by controls: 0 for no effect and ±100 for the full control effect; potency is the fitted concentration of half-maximal effect.

SMILES	LASV entry inh	MARV entry inh	Vaccinia mCherry	Vaccinia Venus
O=C(COC(=O)c1ccc(N2CCOCC2)c([N+](=O)[O-])c1)Nc1ccc2c(c1)OCO2	11%	-3%	i	-7%
Cc1ncc2c(c1CNC(=O)c1ccc3c(c1)OCO3)CCN(C(=O)c1csc3c1CCCC3)C2	nt	nt	-15%	-6%
Cc1ccc(O[C@@H]2[C@H](O)CO[C@@H]2/C=C/C#Cc2ccc(C(C)(C)C)cc2)cc1	nt	-35%[14.2 µM]	nt	nt
Nc1ccc(C(=O)OCc2nc3cc4ccccc4cc3[nH]2)cc1	2.6µM*	1.6µM*	5µM*	32%
CCCCCCCn1c(=N)n(CC(O)c2ccco2)c2ccccc21 (stereo not given)	?	2.8µM*	?	-23%
COc1cc2nc(C#N)nc(N)c2cc1OC	nt	nt	-10%	-6%
C#CCSc1nnnn1-c1cccc(Cl)c1	?	3.2µM*	-11%	-24%
COc1ccccc1C1CC(=O)Nc2cc3c(cc21)OCCO3 (stereo not given)	?	2.1µM*	?	?
O=C(Nc1nc2c(s1)CCCC2)c1ccc(S(=O)(=O)N2CCCc3ccccc32)cc1	?	23µM*	i	-26%
O=[N+]([O-])c1ccc(-c2ccc(S(=O)(=O)NCCN3CCCC3)cc2)cc1	?	18µM*	-47%	-19%
O=C(C1CCN(C2CCN(Cc3ccc4c(c3)CCO4)CC2)CC1)N1CCCC1	-5%[46.1 µM]	4.5µM*	-12%	-16%
O=c1nc(N/N=C/c2ccccn2)cn[nH]1	3.5µM*	?	4µM*	?
ClC(Cl)(Cl)c1nc2ccccc2n2nncc12	?	4.5µM*	?	?
CCN1CCN(c2ccc(S(=O)(=O)N3CCCCC3)cc2NC(=O)/C=C/c2ccc(Cl)cc2)CC1	18µM*	?	?	?
Cc1c(Br)cnc2ccccc12	nt	nt	-8%	-7%
CCOC(=O)N/N=C1\C[C@@H](O)[C@@H](O)[C@@H]2[C@@H]3C(=O)N(C[C@@H]4CCCO4)C(=O)[C@@H]3CC[C@@H]12	nt	6%[14.2 µM]	nt	nt
CCOC(=O)N1CCN(C(=O)c2cc(-c3ccc(OCC)cc3)nc3ccccc23)CC1	4.6µM*	?	nt	nt
O=C(O)c1ccc(Nc2ncnc3c2cnn3Cc2ccccc2)cc1	0%	3%[46.1 µM]	0%	-15%
Cn1c(C(=O)NCc2ccccc2Cl)cc2sc(Cl)cc21	nt	3.2µM*	-10%	-7%
Clc1ccc(C2=NNC(=NCc3ccc4c(c3)OCO4)SC2)cc1	?	13µM*	-25%	-6%
COc1cccc([C@H]2Oc3ccc(OC)cc3/C(=N\OC[C@@H](O)COCc3ccco3)[C@@H]2O)c1	nt	14%[14.2 µM]	nt	nt
CCOCCCNC(=O)C(c1ccc(Cl)cc1)N(Cc1cccs1)C(=O)c1ccc(NC(C)=O)cc1 (stereo not given)	?	10µM*	-5%	1%
CCN1C(=NCCc2cccnc2)N[C@H](CCc2ccccc2)[C@H](C(=O)OC)[C@H]1C	nt	-16%[14.2 µM]	nt	nt
CCc1cccc2c(C(=O)COC(=O)c3ccccc3)c[nH]c12	-4%	5%	-6%	-7%
Cc1cc(C)c2nc(NNC(=O)c3ccc(S(=O)(=O)N4CCCC(C)C4)cc3)sc2c1 (stereo not given)	?	?	4µM*	?
SMILES	LASV entry inh	MARV entry inh	Vaccinia mCherry	Vaccinia Venus
COc1cccc(OC)c1CN1CCC2(CCC(CNC(=O)c3ccccc3)O2)CC1 (stereo not given)	nt	nt	-13%	3%
COC(=O)N[C@@H](c1ccc(Cl)cc1)C(C(C)=O)C(=O)OC (stereo not given in full)	nt	13%[14.2 µM]	nt	nt
CN(C)c1ccc(/C=C2\C=Cc3ccccc32)cc1Cl	nt	nt	-15%	-16%
CN1C(=O)[C@]2(c3ccccc31)[C@H]1CCCC=C1C(C#N)=C(N)C2(C#N)C#N	nt	-6%	nt	nt
CC(=O)OC1C(O)C(C)OC(OC2C(OC(=O)C3CCC4C(C3)OC3(CC(OC(=O)/C=C/c5ccccc5)C(C)CO3)C43CO3)OC(C)C(O)C2OC(C)=O)C1O (stereo not given)	?	?	?	0.32µM*
COCCN1C(=O)NC(c2cccc(C(F)(F)F)c2)C(C(C)=O)=C1C (stereo not given)	nt	11%[14.2 µM]	nt	nt
Cc1nc(Nc2nc(CSc3ccc(Cl)cc3)cc(=O)[nH]2)nc2ccccc12	13%	7%	-13%	-4%
CCN(CC)C(=O)[C@H]1C[C@H](CC(=O)NCCCN(C)C)C(=O)N2CCc3c([nH]c4cc(-c5ccco5)ccc34)[C@]12C	nt	nt	?	-15%
N[C@@H](CCC(=O)N[C@@H](CS)C(=O)NCC(=O)O)C(=O)O	nt	nt	-6%	-3%
Cc1cccc(N2CCN(C(=O)c3c(Cl)cnn3C)CC2)c1C	11µM*	?	-26%	-22%
Cn1c(CN2CCCCC2)nc2cc(NC(=O)c3ccc(Cl)cc3)ccc21	19%[46.1 µM]	21µM*	?	-24%
OC(C[n+]1cccc(Br)c1)c1ccccc1 (stereo not given)	nt	nt	?	-26%
S=C(Nc1cccc(Cl)c1Cl)NC1CCN(Cc2ccccc2)CC1	?	?	?	-26%
CNCCc1cnc(CCC(c2ccccc2)c2ccccc2)[nH]1	?	5.8µM*	nt	nt
O=C(N/N=C/c1c(O)ccc2ccccc12)c1cccnc1	?	?	?	-29%
CC(OC(=O)c1ccco1)C(=O)Nc1nc(-c2ccccc2)cs1 (stereo not given)	10µM*	11µM*	i	1%
O=C(Nc1ccc(N2CCCCC2)c(Cl)c1)c1cccnc1	0.89µM*	1µM*	13µM*	2%
O=[N+]([O-])c1c(NCCCO)cc(Sc2ccc(Cl)cc2)c2nonc12	?	11µM*	-3%	-19%
Cc1nn(Cc2c(F)c(F)c(F)c(F)c2F)c(C)c1NC(=O)c1ccc(COc2ccc(F)cc2)o1	-22%	3.7µM*	nt	nt
Cc1cccc2c(C(O)c3cn(C)c4ccccc34)c[nH]c12 (stereo not given)	nt	nt	-11%	15%
CN1CCN(c2ccc(Cl)cc2NC(=O)/C=C/c2cccc(F)c2)CC1	-15%[46.1 µM]	5µM*	?	-25%
COc1ccc(S(=O)(=O)N(C)c2ccc(C(=O)NCCC(C)C)cc2)cc1	8.2µM*	-4%	-11%	-7%
CCOC(=O)c1sc2nc(CSc3ccccc3)nc(N3CCC(C(N)=O)CC3)c2c1C	-21%	?	11µM*	10µM*
CC1C/C(=C\c2cccnc2)C(=O)/C(=C/c2cccnc2)C1 (stereo not given)	2.9µM*	2.1µM*	?	8.9µM*
CCCCC(=O)Oc1c(S(=O)(=O)c2ccc(C)cc2)c(C)nn1C(C)(C)C	?	?	-30%	-29%
CCc1nnc(N/N=C/c2cccs2)n1N	-2%	?	22µM*	?
Cc1ccc(-c2nn3c(C)nnc3s2)cc1NCc1c(F)cccc1Cl	?	9.2µM*	i	0%
C/C(=N\NC(=O)c1cccc2ccccc12)c1cccnc1	0%[46.1 µM]	-17%[46.1 µM]	i	-19%
O=C(c1cccs1)N1C[C@@H](O)[C@@H](n2cc(C3CC3)nn2)C[C@@H]1c1ccccc1	8%[46.1 µM]	nt	nt	nt
